# Publication PMC7862700, “An all-to-all approach to the identification of sequence-specific readers for epigenetic DNA modifications on cytosine”
# How the values were obtained:
# Test in all cases: DAPPL (digital affinity profiling via proximity ligation, sequencing); 10 mM Tris-HCl pH 7.5, 50 mM NaCl, 1 mM DTT, 4% glycerol, room temperature, 30 min; GST-TFs on glutathione beads, 16-mer random dsDNA library, 0.1% formaldehyde crosslink after washing; high values mean tight binding
# FLI1 = biological target: T1, FLI1 (Homo sapiens, UniProt Q01543 1-452); settings: protein: recombinant; tags: N-terminal GST; dsDNA, one strand shown
# T1 sequence: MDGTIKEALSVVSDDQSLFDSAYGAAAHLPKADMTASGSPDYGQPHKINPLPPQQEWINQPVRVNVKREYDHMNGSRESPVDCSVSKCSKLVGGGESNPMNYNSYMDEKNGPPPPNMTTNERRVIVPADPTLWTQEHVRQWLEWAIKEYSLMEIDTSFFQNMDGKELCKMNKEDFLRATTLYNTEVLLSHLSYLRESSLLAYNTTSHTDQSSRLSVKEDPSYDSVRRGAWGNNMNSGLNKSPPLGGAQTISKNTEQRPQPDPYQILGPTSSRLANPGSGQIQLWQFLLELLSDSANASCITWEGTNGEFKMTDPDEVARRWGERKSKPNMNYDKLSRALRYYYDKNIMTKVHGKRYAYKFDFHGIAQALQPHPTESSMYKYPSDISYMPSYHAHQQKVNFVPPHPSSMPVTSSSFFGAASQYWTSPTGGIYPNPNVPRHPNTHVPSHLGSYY
# Summary of the method: (§1)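 A tag-only sample was pooled with DNA-barcoded human transcription factors that had been expressed in yeast as GST fusions and captured on glutathione beads. The pools were incubated for 30 min at room temperature with 200 nmole of a random double-stranded 16-mer DNA library in Tris/NaCl/DTT/glycerol buffer, then washed, crosslinked with 0.1% formaldehyde, proximity-ligated (BsaI/T4 ligase, 1 h, 37 °C), PCR-amplified and sequenced on an Illumina NextSeq500. Binding signal is each hexamer's read frequency for a factor divided by its frequency for the tag-only sample.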
# ELK1 = biological target: T2, ELK1 (Homo sapiens, UniProt P19419 1-428); settings: protein: recombinant; tags: N-terminal GST; dsDNA, one strand shown
# T2 sequence: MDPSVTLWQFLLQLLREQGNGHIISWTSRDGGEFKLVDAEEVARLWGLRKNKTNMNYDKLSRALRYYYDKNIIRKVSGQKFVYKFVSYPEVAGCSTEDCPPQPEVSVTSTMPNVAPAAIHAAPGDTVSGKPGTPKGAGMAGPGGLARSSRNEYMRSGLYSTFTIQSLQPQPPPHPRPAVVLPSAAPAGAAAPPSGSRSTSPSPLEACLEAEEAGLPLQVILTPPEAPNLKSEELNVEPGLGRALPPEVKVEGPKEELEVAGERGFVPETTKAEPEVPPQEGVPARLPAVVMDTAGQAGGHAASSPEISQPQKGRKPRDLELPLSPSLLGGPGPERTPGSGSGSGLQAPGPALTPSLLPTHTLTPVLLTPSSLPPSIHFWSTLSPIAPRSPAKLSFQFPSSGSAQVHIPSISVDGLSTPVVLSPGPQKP
# Summary of the method: as §1
# GABPA = biological target: T3, GABPA (Homo sapiens, UniProt Q06546 1-454); settings: protein: recombinant; tags: N-terminal GST; dsDNA, one strand shown
# T3 sequence: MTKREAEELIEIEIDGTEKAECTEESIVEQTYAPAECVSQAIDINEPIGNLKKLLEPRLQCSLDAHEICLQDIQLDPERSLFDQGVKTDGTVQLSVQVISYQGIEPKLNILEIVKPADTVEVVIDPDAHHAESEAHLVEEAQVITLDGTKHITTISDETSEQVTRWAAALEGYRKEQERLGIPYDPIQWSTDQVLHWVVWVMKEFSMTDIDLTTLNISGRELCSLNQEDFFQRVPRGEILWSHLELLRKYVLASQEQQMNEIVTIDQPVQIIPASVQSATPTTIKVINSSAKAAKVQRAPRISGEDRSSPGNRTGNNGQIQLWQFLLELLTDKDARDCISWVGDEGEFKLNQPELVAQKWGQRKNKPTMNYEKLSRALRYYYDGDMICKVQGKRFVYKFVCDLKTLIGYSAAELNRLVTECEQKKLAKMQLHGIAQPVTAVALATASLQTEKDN
# Summary of the method: as §1
# ERG = biological target: T4, ERG (Homo sapiens, UniProt P11308 1-479); settings: protein: recombinant; tags: N-terminal GST; dsDNA, one strand shown
# T4 sequence: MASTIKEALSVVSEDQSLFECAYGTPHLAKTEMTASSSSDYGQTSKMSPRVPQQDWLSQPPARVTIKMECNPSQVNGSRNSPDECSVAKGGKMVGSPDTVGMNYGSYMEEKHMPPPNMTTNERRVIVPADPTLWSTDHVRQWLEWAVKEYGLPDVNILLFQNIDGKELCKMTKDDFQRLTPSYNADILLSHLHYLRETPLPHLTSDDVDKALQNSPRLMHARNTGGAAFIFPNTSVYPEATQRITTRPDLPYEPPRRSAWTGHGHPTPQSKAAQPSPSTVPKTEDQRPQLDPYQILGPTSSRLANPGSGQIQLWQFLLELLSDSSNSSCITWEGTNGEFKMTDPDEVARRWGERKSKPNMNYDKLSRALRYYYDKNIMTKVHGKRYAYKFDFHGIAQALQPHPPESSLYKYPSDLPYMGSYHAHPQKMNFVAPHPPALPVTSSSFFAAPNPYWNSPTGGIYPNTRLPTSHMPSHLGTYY
# Summary of the method: as §1
# ELF1 = ELF1 (Homo sapiens, UniProt P32519 1-619); settings: protein: recombinant; tags: N-terminal GST; dsDNA, one strand shown
# Sequence of ELF1 (P32519 whole entry): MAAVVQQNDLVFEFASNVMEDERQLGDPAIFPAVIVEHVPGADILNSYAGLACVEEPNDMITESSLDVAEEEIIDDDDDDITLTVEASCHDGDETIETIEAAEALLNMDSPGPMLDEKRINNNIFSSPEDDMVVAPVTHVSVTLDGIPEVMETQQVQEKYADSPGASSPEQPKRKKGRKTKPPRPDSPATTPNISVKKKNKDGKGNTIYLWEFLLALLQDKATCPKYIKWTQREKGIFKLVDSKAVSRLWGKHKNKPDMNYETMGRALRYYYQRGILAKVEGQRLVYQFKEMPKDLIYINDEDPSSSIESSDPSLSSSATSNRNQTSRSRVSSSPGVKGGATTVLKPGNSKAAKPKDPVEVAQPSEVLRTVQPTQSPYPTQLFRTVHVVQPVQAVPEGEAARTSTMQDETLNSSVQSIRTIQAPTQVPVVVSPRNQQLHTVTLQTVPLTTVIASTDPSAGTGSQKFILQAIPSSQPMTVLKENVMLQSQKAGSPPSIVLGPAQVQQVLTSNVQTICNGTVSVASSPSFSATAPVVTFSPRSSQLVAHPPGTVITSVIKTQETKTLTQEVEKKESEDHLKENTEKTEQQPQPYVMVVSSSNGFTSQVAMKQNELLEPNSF
# Summary of the method: as §1
# EHF = biological target: T5, EHF (Homo sapiens, UniProt Q9NZC4 1-300); settings: protein: recombinant; tags: N-terminal GST; dsDNA, one strand shown
# T5 sequence: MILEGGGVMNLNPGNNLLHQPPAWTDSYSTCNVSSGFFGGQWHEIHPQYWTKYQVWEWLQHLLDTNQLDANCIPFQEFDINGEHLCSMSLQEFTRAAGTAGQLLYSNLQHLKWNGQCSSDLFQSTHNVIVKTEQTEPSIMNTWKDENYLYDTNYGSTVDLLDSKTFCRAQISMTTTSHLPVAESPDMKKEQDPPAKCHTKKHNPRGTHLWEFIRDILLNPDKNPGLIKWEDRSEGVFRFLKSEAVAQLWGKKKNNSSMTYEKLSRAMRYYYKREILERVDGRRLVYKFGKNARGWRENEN
# Summary of the method: as §1
# SPI1 = SPI1 (Homo sapiens, UniProt P17947 1-270); settings: protein: recombinant; tags: N-terminal GST; dsDNA, one strand shown
# Summary of the method: as §1
# SPIB = SPIB (Homo sapiens, UniProt Q01892 1-262); settings: protein: recombinant; tags: N-terminal GST; dsDNA, one strand shown
# Sequence of SPIB (Q01892 whole entry): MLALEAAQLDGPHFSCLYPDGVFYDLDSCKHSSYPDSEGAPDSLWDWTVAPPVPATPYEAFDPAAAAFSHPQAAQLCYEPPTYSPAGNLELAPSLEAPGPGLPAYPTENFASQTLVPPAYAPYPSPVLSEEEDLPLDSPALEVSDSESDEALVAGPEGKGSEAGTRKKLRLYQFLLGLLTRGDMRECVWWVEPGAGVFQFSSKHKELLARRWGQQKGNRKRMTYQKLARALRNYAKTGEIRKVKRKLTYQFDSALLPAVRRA
# Summary of the method: as §1
# ELK3 = biological target: T6, ELK3 (Homo sapiens, UniProt P41970 1-407); settings: protein: recombinant; tags: N-terminal GST; dsDNA, one strand shown
# T6 sequence: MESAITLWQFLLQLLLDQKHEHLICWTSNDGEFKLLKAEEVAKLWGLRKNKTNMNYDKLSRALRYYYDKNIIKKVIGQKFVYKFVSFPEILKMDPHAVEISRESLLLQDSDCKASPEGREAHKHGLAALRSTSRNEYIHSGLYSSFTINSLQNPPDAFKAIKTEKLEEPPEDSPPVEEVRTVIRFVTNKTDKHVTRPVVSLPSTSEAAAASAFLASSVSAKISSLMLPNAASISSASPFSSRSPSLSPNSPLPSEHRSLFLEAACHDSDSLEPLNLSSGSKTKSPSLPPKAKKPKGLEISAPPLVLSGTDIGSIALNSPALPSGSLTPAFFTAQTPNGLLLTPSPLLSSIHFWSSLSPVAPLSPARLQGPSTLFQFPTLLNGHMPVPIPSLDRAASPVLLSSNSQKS
# Summary of the method: as §1
# FEV = biological target: T7, FEV (Homo sapiens, UniProt Q99581 1-238); settings: protein: recombinant; tags: N-terminal GST; dsDNA, one strand shown
# T7 sequence: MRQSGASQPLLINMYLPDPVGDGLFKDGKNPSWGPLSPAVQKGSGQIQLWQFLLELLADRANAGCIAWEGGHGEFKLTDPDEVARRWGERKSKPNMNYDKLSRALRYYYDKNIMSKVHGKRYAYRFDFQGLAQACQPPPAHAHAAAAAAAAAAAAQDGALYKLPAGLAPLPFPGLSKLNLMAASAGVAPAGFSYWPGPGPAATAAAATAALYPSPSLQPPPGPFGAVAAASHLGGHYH
# Summary of the method: as §1
# ETV5 = ETV5 (Homo sapiens, UniProt P41161 1-510); settings: protein: recombinant; tags: N-terminal GST; dsDNA, one strand shown
# Sequence of ETV5 (P41161 whole entry): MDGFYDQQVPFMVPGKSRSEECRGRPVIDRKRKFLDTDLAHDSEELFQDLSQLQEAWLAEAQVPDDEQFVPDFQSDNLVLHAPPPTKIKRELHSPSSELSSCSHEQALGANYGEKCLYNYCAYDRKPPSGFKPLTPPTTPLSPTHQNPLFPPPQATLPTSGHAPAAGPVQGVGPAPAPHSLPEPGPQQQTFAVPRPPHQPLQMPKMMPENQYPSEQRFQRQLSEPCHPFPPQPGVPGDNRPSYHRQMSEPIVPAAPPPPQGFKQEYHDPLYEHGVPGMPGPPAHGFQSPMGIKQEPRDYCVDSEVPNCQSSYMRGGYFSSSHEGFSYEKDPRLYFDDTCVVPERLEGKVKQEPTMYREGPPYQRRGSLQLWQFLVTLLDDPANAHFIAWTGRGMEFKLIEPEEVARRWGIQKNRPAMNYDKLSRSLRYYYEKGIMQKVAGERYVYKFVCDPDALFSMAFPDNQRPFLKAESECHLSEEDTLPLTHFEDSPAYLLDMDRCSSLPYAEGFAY
# Summary of the method: as §1
# HSF1 = HSF1 (Homo sapiens, UniProt Q00613 1-529); settings: protein: recombinant; tags: N-terminal GST; chain copies: 3; dsDNA, one strand shown
# Sequence of HSF1 (Q00613 whole entry): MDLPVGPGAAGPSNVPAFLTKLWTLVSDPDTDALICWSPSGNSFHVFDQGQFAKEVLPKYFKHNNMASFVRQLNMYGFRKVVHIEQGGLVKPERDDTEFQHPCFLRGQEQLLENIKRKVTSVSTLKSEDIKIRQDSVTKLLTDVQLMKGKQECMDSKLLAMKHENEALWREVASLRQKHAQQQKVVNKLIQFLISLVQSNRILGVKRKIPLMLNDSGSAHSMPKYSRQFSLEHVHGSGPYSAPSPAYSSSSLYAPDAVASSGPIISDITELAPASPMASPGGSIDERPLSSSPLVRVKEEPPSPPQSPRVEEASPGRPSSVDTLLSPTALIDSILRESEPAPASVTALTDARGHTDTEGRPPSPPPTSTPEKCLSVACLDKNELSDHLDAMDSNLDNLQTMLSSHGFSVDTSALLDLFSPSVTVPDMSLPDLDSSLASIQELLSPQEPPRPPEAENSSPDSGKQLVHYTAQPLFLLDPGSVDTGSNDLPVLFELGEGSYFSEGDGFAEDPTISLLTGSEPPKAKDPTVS
# Summary of the method: as §1
# SPIC = biological target: T8, SPIC (Homo sapiens, UniProt Q8N5J4 1-248); settings: protein: recombinant; tags: N-terminal GST; dsDNA, one strand shown
# T8 sequence: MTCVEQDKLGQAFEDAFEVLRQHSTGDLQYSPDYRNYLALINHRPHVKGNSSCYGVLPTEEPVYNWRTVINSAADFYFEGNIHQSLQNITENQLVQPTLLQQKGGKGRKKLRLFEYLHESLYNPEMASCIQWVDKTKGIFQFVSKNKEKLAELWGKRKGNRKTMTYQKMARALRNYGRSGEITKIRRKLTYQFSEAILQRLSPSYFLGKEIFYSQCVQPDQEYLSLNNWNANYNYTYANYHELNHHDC
# Summary of the method: as §1
# ELF4 = ELF4 (Homo sapiens, UniProt Q99607 1-663); settings: protein: recombinant; tags: N-terminal GST; dsDNA, one strand shown
# Sequence of ELF4 (Q99607 whole entry): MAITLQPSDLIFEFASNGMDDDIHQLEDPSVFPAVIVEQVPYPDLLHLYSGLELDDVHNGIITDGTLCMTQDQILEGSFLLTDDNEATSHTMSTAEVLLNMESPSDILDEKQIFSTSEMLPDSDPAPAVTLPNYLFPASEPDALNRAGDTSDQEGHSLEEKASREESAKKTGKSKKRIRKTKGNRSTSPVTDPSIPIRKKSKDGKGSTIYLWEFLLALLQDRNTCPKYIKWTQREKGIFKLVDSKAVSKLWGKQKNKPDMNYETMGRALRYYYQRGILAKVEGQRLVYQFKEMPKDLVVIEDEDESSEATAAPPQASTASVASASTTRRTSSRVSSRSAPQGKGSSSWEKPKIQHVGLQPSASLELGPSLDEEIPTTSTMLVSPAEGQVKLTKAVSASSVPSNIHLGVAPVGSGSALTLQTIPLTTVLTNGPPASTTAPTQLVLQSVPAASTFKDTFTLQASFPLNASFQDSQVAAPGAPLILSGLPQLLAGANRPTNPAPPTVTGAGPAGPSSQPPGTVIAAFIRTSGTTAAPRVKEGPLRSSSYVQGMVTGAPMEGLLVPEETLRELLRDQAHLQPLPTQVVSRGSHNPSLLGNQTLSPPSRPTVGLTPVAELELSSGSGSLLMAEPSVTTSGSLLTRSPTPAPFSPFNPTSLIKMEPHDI
# Summary of the method: as §1
# ELK4 = biological target: T9, ELK4 (Homo sapiens, UniProt P28324-2 1-405); settings: protein: recombinant; tags: N-terminal GST; dsDNA, one strand shown
# T9 sequence: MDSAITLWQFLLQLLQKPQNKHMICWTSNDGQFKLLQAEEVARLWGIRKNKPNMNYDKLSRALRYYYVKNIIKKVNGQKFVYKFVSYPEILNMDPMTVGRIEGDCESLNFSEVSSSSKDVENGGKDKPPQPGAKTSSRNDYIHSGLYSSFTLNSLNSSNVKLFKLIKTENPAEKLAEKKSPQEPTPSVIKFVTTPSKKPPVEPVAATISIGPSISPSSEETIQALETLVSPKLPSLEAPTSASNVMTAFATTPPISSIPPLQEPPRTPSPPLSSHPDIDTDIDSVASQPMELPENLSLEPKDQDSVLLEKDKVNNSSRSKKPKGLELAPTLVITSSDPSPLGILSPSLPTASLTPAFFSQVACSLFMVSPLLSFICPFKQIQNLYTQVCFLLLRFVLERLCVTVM
# Summary of the method: as §1
# ETV2 = biological target: T10, ETV2 (Homo sapiens, UniProt O00321 1-342); settings: protein: recombinant; tags: N-terminal GST; dsDNA, one strand shown
# T10 sequence: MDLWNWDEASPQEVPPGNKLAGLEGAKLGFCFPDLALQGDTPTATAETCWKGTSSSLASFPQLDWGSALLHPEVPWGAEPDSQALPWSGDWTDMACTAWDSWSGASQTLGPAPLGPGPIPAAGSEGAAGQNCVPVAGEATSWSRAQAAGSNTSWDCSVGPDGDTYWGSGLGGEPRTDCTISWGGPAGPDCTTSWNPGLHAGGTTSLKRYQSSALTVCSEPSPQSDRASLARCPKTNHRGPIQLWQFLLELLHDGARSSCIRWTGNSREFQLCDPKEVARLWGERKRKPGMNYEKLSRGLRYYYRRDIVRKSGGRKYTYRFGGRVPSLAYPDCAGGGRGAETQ
# Summary of the method: as §1
# ELF3 = biological target: T11, ELF3 (Homo sapiens, UniProt P78545 1-371); settings: protein: recombinant; tags: N-terminal GST; dsDNA, one strand shown
# T11 sequence: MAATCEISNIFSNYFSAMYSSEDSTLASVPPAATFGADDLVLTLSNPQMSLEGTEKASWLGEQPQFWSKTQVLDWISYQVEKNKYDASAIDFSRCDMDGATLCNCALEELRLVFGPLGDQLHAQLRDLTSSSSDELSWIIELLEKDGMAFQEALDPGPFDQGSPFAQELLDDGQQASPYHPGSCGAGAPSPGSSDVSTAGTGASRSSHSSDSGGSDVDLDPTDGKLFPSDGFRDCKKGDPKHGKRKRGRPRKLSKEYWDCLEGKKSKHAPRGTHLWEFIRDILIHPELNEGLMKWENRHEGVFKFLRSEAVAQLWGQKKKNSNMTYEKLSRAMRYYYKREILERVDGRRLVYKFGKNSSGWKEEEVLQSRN
# Summary of the method: as §1
# CRX = CRX (Homo sapiens, UniProt O43186 1-299); settings: protein: recombinant; tags: N-terminal GST; dsDNA, one strand shown
# Sequence of CRX (O43186 whole entry): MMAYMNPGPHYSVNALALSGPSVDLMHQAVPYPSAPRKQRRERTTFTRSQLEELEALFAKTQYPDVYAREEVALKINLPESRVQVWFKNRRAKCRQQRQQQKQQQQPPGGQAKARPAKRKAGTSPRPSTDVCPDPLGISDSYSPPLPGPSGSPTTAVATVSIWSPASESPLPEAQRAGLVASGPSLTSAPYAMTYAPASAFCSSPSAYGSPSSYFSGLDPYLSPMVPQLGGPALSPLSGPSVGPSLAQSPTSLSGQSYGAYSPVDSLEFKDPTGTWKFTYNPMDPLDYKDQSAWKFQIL
# Summary of the method: as §1
# ETV1 = ETV1 (Homo sapiens, UniProt P50549 1-477); settings: protein: recombinant; tags: N-terminal GST; dsDNA, one strand shown
# Sequence of ETV1 (P50549 whole entry): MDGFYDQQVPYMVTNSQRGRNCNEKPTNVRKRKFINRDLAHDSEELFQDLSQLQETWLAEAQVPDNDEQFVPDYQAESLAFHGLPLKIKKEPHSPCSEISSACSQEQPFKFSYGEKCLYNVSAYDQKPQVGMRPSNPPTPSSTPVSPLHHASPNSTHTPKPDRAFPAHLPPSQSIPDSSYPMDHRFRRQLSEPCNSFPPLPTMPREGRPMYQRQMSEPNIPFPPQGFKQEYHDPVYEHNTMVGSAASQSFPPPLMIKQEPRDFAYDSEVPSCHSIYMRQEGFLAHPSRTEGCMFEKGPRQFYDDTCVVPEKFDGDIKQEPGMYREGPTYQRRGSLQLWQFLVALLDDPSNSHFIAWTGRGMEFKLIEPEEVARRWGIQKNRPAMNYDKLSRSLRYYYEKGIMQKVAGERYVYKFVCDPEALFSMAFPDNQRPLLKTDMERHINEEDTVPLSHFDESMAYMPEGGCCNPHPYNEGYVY
# Summary of the method: as §1
sequence,measurement,setting,value
CCTAAT,binding signal,FLI1,"1.32 fold enrichment (6-mer frequency, TF over GST control)"
same,binding signal,ELK1,"1.12 fold enrichment (6-mer frequency, TF over GST control)"
same,binding signal,GABPA,"1.29 fold enrichment (6-mer frequency, TF over GST control)"
same,binding signal,ERG,"1.34 fold enrichment (6-mer frequency, TF over GST control)"
same,binding signal,ELF1,"1.39 fold enrichment (6-mer frequency, TF over GST control)"
same,binding signal,EHF,"1.28 fold enrichment (6-mer frequency, TF over GST control)"
same,binding signal,SPI1,"1.34 fold enrichment (6-mer frequency, TF over GST control)"
same,binding signal,SPIB,"1.44 fold enrichment (6-mer frequency, TF over GST control)"
same,binding signal,ELK3,"1.29 fold enrichment (6-mer frequency, TF over GST control)"
same,binding signal,FEV,"1.32 fold enrichment (6-mer frequency, TF over GST control)"
same,binding signal,ETV5,"1.31 fold enrichment (6-mer frequency, TF over GST control)"
same,binding signal,HSF1,"1.75 fold enrichment (6-mer frequency, TF over GST control)"
same,binding signal,SPIC,"1.33 fold enrichment (6-mer frequency, TF over GST control)"
same,binding signal,ELF4,"1.26 fold enrichment (6-mer frequency, TF over GST control)"
same,binding signal,ELK4,"1.24 fold enrichment (6-mer frequency, TF over GST control)"
same,binding signal,ETV2,"1.44 fold enrichment (6-mer frequency, TF over GST control)"
same,binding signal,ELF3,"1.52 fold enrichment (6-mer frequency, TF over GST control)"
same,binding signal,CRX,"2.61 fold enrichment (6-mer frequency, TF over GST control)"
same,binding signal,ETV1,"1.38 fold enrichment (6-mer frequency, TF over GST control)"
